Data taken from PubChem BioAssay AID1159580 (chemical genetic matrix, 2015).
Among all 5,500 compounds or so, about 2,000 (36%) were called active. Not shown: some 18% with an inconclusive outcome. Cut-off read from the data, not from the text of the source: active = normalized growth mostly below about 0.91 (no sharp cut-off); inconclusive = no clear call, values can overlap the other calls; inactive = mostly above about 0.92. The list shows a part of the results.

Assay: chemical genetic growth profiling, strain panel (AID 1159580);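 note: tested at 20 µM; growth read once vehicle control cultures reached saturation at 30 °C; 1 = growth at the plate median or of vehicle wells; lower values mean less growth of the strain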
Conditions: growth OD
[1] = S. cerevisiae deletion strains, locus YAL013W, strain DEP1, stronger effect = lower value
[2] = S. cerevisiae deletion strains, locus YBR229C, strain ROT2, stronger effect = lower value
[3] = S. cerevisiae deletion strains, locus YDL101C, strain DUN1, stronger effect = lower value
[4] = S. cerevisiae deletion strains, locus YDL134C, strain PPH21, stronger effect = lower value
[5] = S. cerevisiae deletion strains, locus YDR150W, strain NUM1, stronger effect = lower value
[6] = S. cerevisiae deletion strains, locus YEL061C, strain CIN8, stronger effect = lower value
[7] = S. cerevisiae deletion strains, locus YGR078C, strain PAC10, stronger effect = lower value
[8] = S. cerevisiae deletion strains, locus YHR030C, strain SLT2, stronger effect = lower value
[9] = S. cerevisiae deletion strains, locus YHR087W, strain rtc3, stronger effect = lower value
[10] = S. cerevisiae deletion strains, locus YJR043C, strain POL32, stronger effect = lower value
[11] = S. cerevisiae deletion strains, locus YJR075W, strain HOC1, stronger effect = lower value
[12] = S. cerevisiae deletion strains, locus YLR039C, strain RIC1, stronger effect = lower value
[13] = S. cerevisiae deletion strains, locus YLR058C, strain SHM2 (second series), stronger effect = lower value
[14] = S. cerevisiae deletion strains, locus YLR085C, strain ARP6, stronger effect = lower value
[15] = S. cerevisiae deletion strains, locus YLR262C, strain YPT6, stronger effect = lower value
[16] = S. cerevisiae deletion strains, locus YML094W, strain GIM5, stronger effect = lower value
[17] = S. cerevisiae deletion strains, locus YMR219W, strain ESC1, stronger effect = lower value
[18] = S. cerevisiae deletion strains, locus YMR263W, strain SAP30, stronger effect = lower value
[19] = S. cerevisiae deletion strains, locus YNL153C, strain GIM3, stronger effect = lower value
[20] = S. cerevisiae deletion strains, locus YNL298W, strain CLA4 (second series), stronger effect = lower value
[21] = S. cerevisiae deletion strains, locus YNL322C, strain KRE1, stronger effect = lower value
[22] = S. cerevisiae deletion strains, locus YNR030W, strain Alg12, stronger effect = lower value
[23] = S. cerevisiae deletion strains, locus YOL006C, strain TOP1, stronger effect = lower value
[24] = S. cerevisiae deletion strains, locus YPL241C, strain CIN2, stronger effect = lower value
[25] = S. cerevisiae deletion strains, locus YPR135W, strain CTF4, stronger effect = lower value

Measured: normalized growth

C=Cc1c(SC)sc(C(=O)O)c1C
active: [1] 0.869 | [2] 0.766 | S. cerevisiae deletion strains, locus YCL061C, strain MRC1, stronger effect = lower value 0.746 | [3] 0.705 | [7] 0.794 | [9] 0.761 | [10] 0.807 | [11] 0.636 | [13] 0.889 | [15] 0.776 | [17] 0.804 | [18] 0.869 | [19] 0.771 | [21] 0.865
inactive: [4] 1.01 | [5] 0.869 | [6] 0.999 | [8] 1.05 | S. cerevisiae deletion strains, locus YJL187C, strain SWE1, stronger effect = lower value 1.05 | [12] 0.795 | [14] 1.05 | [16] 1.01 | S. cerevisiae deletion strains, locus YNL128W, strain TEP1, stronger effect = lower value 1.04 | [20] 1.02 | [22] 0.979 | [23] 1.07 | [24] 0.966 | [25] 1.1

N#CCCC1(CCC#N)c2ccccc2-c2ccccc21
inactive: [1] 0.99 | [2] 1.02 | [3] 1.03 | [4] 1.02 | [5] 1.01 | [6] 1.01 | [7] 1.01 | [8] 1.05 | [9] 1.03 | [10] 1.01 | [11] 1.01 | [12] 1.06 | [13] 1.01 | [14] 1.03 | [15] 1.01 | [16] 1.03 | [17] 1.03 | [18] 1.02 | [19] 1.04 | [20] 1.01 | [21] 1.01 | [22] 1 | [23] 1.08 | S. cerevisiae deletion strains, locus YPL055C, strain LGE1, stronger effect = lower value 1.03 | [24] 1.01 | [25] 1.11 | S. cerevisiae strains, strain wild type, stronger effect = lower value 1.03
